Each structure is given as a SMILES string. Several values for one entry are separate records, joined by “and”; a condition that tells them apart may be missing. Equal values may be shown once. About 83,000 compounds went through this panel and 20% of them were active in at least one assay; those are over-represented in the sample as a whole.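 Step 1: grow cells in 96-well plates. Step 2: add test compound at a single concentration. Step 3: incubate 48 h. Step 4: record percent growth.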 Activity calls are given as the source filed them. Rule for the calls: active = growth percent below 10; inactive = the rest.

The first assay relates to SW-620 colon. Briefly: NCI-60 one-dose screen, 48 h (100 = growth as untreated, 0 = no growth, -100 = all killed). Particulars: 10 µM unless noted.
With `CCOC(=O)C1C(C=C(C)C)C1(C)C` (configuration not stated), the growth is 89.3% (inactive).
Same read-out and setting: the same measure for `O=C/C=C/c1ccco1`: 104% (inactive); for `Cn1cc(-c2csc(-c3cn(CCCCN4CCOCC4)c4ccc(F)cc34)n2)c2cccnc21`: 19.7% (inactive); for `CC(=O)Nc1nc2c(s1)C1=CC[C@H]3[C@@H]4CC[C@H](OC(C)=O)[C@@]4(C)CC[C@@H]3[C@@]1(C)CC2`: 43.3% (inactive).
On the same count and under the same terms, the figure for `C[C@]12CCc3sc(Nc4ccc(O)cc4)nc3C1=CC[C@@H]1[C@@H]2CC[C@]2(C)C(=O)CC[C@@H]12` is -32.2% (active); for `O=C(O)C(Br)CBr` (configuration not stated) it is 105% (inactive).
On the same count and under the same terms, the figure for `O=P(O)(Nc1ccccc1)Nc1ccccc1` is 86.2% (inactive); for `Cc1cc(N(CCCl)CCCl)ccc1C=Nc1ccc(-c2csc(-c3ccccc3)n2)cc1` it is 83.1% (inactive); for `COC12CC3(C)C(C4=CC(=O)OC4)CCC3(O)C3CCC4=CC(=O)CCC4(CO1)C32` (configuration not stated) it is 105% (inactive).
Turning to `CC12CCC3C(CCC4CC(O)CCC43C)C1CCC2=O` (configuration not stated), the growth is 109% (inactive).
The same measure, in the same setting: the same measure for `COc1cc(-c2ccc(N)c(OC)c2)ccc1N`: 100% (inactive); for `COc1ccn(C)c(=O)c1C#N`: 94.1% (inactive).
Still for that read-out and setting: the figure for `CCCCCCCCCCCCCCCC[N+](C)(C)Cc1ccccc1` is -6.91% (active) and -62.2% (active); for `Cc1nc2ccccc2c(=O)n1-c1ccccc1F` it is 105% (inactive); for `N#CCN(CC#N)[N+](=O)[O-]` it is 101% (inactive).
For `O=[N+]([O-])c1cc(Cl)c(Cl)cc1Cl`, the growth is 100% (inactive) and 105% (inactive).
Turning to `CN1[C@@H](CC(=O)c2ccccc2)CCC[C@H]1CC(=O)c1ccccc1`, the growth was 112% (inactive).
For the molecule `O=Cc1cn(Cc2ccccc2)c2ccccc12`, the growth was 92.4% (inactive).
On the same count and under the same terms, the figure for `C=CC[PH+](c1ccccc1)c1ccccc1.C=CC[PH+](c1ccccc1)c1ccccc1.[Pt+2].[S-]c1nc2ccccc2[nH]1.[S-]c1nc2ccccc2[nH]1` is 3.79% (active); for `O=NN1CCCCC1` it is 107% (inactive); for `COC(=O)C1=CCCN(C)C1` it is 111% (inactive) and 110% (inactive).
Same read-out and setting: the figure for `CC[C@H](C)[C@H](NC(=O)[C@H]1CCCCN1C)C(=O)N(C)[C@H](C[C@@H](OC(C)=O)c1cccc(C(=O)N[C@@H](Cc2ccccc2)C[C@H](C)C(=O)OC)n1)C(C)C` is 24.6% (inactive).
Same read-out and setting: the same measure for `CC1(C)CN=C(NN=C(/C=C/c2ccc(C(F)(F)F)cc2)/C=C/c2ccc(C(F)(F)F)cc2)NC1`: -52.6% (active); for `Nc1ccc2c(c1)Cc1cc(N)ccc1-2`: 98.9% (inactive).
Consider `C[N+]1(C)CCCC1c1cccnc1` (configuration not stated), for which the growth is 100% (inactive).

Another assay has as its system MCF7 breast. The description is as above. As to conditions: 10 µM unless noted.
Take `CCOC(=O)C1C(C=C(C)C)C1(C)C` (configuration not stated): the growth was 112% (inactive).
On the same count and under the same terms, the same measure for `O=C/C=C/c1ccco1`: 96% (inactive); for `Cn1cc(-c2csc(-c3cn(CCCCN4CCOCC4)c4ccc(F)cc34)n2)c2cccnc21`: 78.4% (inactive); for `CC(=O)Nc1nc2c(s1)C1=CC[C@H]3[C@@H]4CC[C@H](OC(C)=O)[C@@]4(C)CC[C@@H]3[C@@]1(C)CC2`: 44.1% (inactive).
Turning to `C[C@]12CC[C@H](O)C[C@@H]1CC[C@@H]1[C@@H]2CC[C@]2(C)OC(=O)CC[C@@H]12`, the growth is 96.8% (inactive).
Same read-out and setting: the same measure for `C[C@]12CCc3sc(Nc4ccc(O)cc4)nc3C1=CC[C@@H]1[C@@H]2CC[C@]2(C)C(=O)CC[C@@H]12`: 3.11% (active); for `O=C(O)C(Br)CBr` (configuration not stated): 87.9% (inactive).
As for `Cc1cc[c-]cc1.Fc1c[c-]c(-c2ccccn2)c(F)c1.N#CCC[PH+](CCC#N)c1ccccc1.[Pt+2]`, the growth was 20.8% (inactive).
The same measure, in the same setting: the figure for `O=P(O)(Nc1ccccc1)Nc1ccccc1` is 97.3% (inactive); for `Cc1cc(N(CCCl)CCCl)ccc1C=Nc1ccc(-c2csc(-c3ccccc3)n2)cc1` it is 48% (inactive); for `Oc1ccccc1C=NCCN=Cc1ccccc1O` it is 97.7% (inactive).
On the same count and under the same terms, the same measure for `COC12CC3(C)C(C4=CC(=O)OC4)CCC3(O)C3CCC4=CC(=O)CCC4(CO1)C32` (configuration not stated): 98.1% (inactive); for `CC12CCC3C(CCC4CC(O)CCC43C)C1CCC2=O` (configuration not stated): 116% (inactive); for `COc1cc(-c2ccc(N)c(OC)c2)ccc1N`: 99.8% (inactive).
The same measure, in the same setting: the same measure for `COc1ccn(C)c(=O)c1C#N`: 93% (inactive); for `CCCCCCCCCCCCCCCC[N+](C)(C)Cc1ccccc1`: 2.3% (active) and -42.3% (active); for `Cc1nc2ccccc2c(=O)n1-c1ccccc1F`: 93.9% (inactive).
Turning to `C[C@]12CC[C@H]3[C@@H](C[C@@H]4SC(Nc5ccccc5)=N[C@@]45C/C(=N/O)CC[C@]35C)[C@@H]1CCC2=O`, the growth was 28.4% (inactive).
On the same count and under the same terms, the figure for `N#CCN(CC#N)[N+](=O)[O-]` is 93.3% (inactive); for `O=C(O)c1ccccc1N(CCO)CCCl` it is 95.9% (inactive).
On to `O=[N+]([O-])c1cc(Cl)c(Cl)cc1Cl`, for which the growth is 99% (inactive) and 113% (inactive).
Same read-out and setting: the same measure for `CN1[C@@H](CC(=O)c2ccccc2)CCC[C@H]1CC(=O)c1ccccc1`: 93.3% (inactive); for `O=Cc1cn(Cc2ccccc2)c2ccccc12`: 84.8% (inactive).
Take `OCCN=Cc1c[nH]c2ccccc12`: the growth is 93% (inactive).
On the same count and under the same terms, the same measure for `C=CC[PH+](c1ccccc1)c1ccccc1.C=CC[PH+](c1ccccc1)c1ccccc1.[Pt+2].[S-]c1nc2ccccc2[nH]1.[S-]c1nc2ccccc2[nH]1`: 3.99% (active); for `O=NN1CCCCC1`: 90.8% (inactive); for `COC(=O)C1=CCCN(C)C1`: 96.1% (inactive) and 101% (inactive).
On the same count and under the same terms, the same measure for `CC[C@H](C)[C@H](NC(=O)[C@H]1CCCCN1C)C(=O)N(C)[C@H](C[C@@H](OC(C)=O)c1cccc(C(=O)N[C@@H](Cc2ccccc2)C[C@H](C)C(=O)OC)n1)C(C)C`: 12.7% (inactive).
Same read-out and setting: the same measure for `CC1(C)CN=C(NN=C(/C=C/c2ccc(C(F)(F)F)cc2)/C=C/c2ccc(C(F)(F)F)cc2)NC1`: -99.5% (active); for `Cc1ccc(P(=O)(O)O)cc1`: 98.6% (inactive); for `Nc1ccc2c(c1)Cc1cc(N)ccc1-2`: 59.9% (inactive).
With `N#CCCc1ccccc1`, the growth is 92% (inactive).
Still for that read-out and setting: the same measure for `CNC(=O)O/N=C(\SC)C(=O)N(C)C`: 103% (inactive); for `CCC1(CCSC#N)C(=O)NC(=O)NC1=O`: 91.2% (inactive); for `Oc1ccccc1C=NCCN=Cc1ccccc1O.[Fe]`: 70.4% (inactive).
Consider `CCCCCCCCCCCCCCCC[N+](C)(C)C`, for which the growth was -78% (active) and 16.9% (inactive).
Same read-out and setting: the figure for `C[N+]1(C)CCCC1c1cccnc1` (configuration not stated) is 90.9% (inactive).

The values above are taken from PubChem BioAssay (NCI).
